Source: PubChem BioAssay
Sampled rows, rich in hits. Any-hit rate of the full collection: about 2.1%.
aSyn yeast inh = alpha-synuclein toxicity inhibition in yeast; Yeast expressing alpha-synuclein, growth rescue, BacTiter-Glo, 24 h; Potency, µM (highest dose often 46.1 µM), hits mostly activators; 370,000 compounds, 0.14% hits; note: nearly all actives have a fitted effect of over 65% in size
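Rescue of yeast growth: cells expressing toxic alpha-synuclein, induced in galactose at OD600 0.02, incubated with compound 24 h at 30 C. ATP luminescence quantified growth; inhibitors of toxicity appear as activators.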
TDP-43 yeast inh = TDP-43 toxicity inhibition in yeast; TDP-43 expressing yeast growth rescue, BacTiter-Glo, 24 h; Potency, µM (top dose mostly 46.1 µM), hits mostly activators; 410,000 compounds, 1.8% hits; AID 652104; note: nearly all actives have a fitted effect of over 50% in size
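Cell-based yeast growth screen: TDP-43 expression induced in galactose, inoculum OD600=0.02 after raffinose pregrowth to mid-log. Read-out BacTiter-Glo luminescence at 24 hr, 30 deg C; inhibition of toxicity seen as signal increase.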
FUS suppressor = suppressors of FUS proteinopathy in yeast; AID 1347120; Potency, µM (doses to about 76.6 µM), most hits filed as activators; 390,000 compounds, 0.24% hits; S. cerevisiae FUS-expressing, growth rescue, OD600, 24 h; note: nearly all actives have a fitted effect of over 55% in size
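Cultures pregrown in 2.5% raffinose medium are shifted to minimal medium containing 2% galactose to express toxic FUS. Compounds are tested at several concentrations. After 24hr at 30C, growth is quantified at 600 nm absorbance.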
Abeta yeast res = restores growth of yeast expressing A-beta42 peptide. yeast expressing A-beta42, growth rescue, OD600, 48 h; response scale: 0% DMSO, 100% iron-clioquinol control. Potency, µM (titrated, usually from 46.1 µM), most hits filed as activators. 410,000 compounds, 0.063% hits. AID 1347071; note: nearly all actives have a fitted effect of over 55% in size
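Yeast A-beta toxicity model in growth medium with pinned compounds, 48 h at 30 C; growth read as absorbance at 600 nm. Normalized to FeCl3/clioquinol equimolar mix (positive) and DMSO (negative).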
Of the large screens only hits and unclear results are named; the others gave an inactive call; ! = a repeat was not active. Calls come from the whole dose curve; as a rule, active = well fitted curve in the direction sought with a large enough effect; inconclusive = small, poorly fitted or top-dose-only effect, or another doubt; inactive = no such curve, though single readings can be large; an effect the other way counts as inactive or inconclusive.

O=C(/C=C/c1ccc(Cl)cc1Cl)N1CCN(c2ccccc2[N+](=O)[O-])CC1	aSyn yeast inh inconclusive, TDP-43 yeast inh 13µM
O=C(CNC(=O)c1ccccc1C(F)(F)F)N/N=C/c1cccs1	none (no result: Abeta yeast res)
COc1ccc([C@H]2CC(=O)C=C(c3cccc(OC)c3)C2)cc1	TDP-43 yeast inh 11µM
COc1ccc(S(=O)(=O)Cc2ccc(C(=O)N3CCN(c4cc(C)ccc4C)CC3)o2)cc1	TDP-43 yeast inh inconclusive, FUS suppressor inconclusive
CC1(C(=O)NS(=O)(=O)c2ccccc2Cl)CCN1C(=O)C1(c2ccc(Cl)cc2)CC1 (centres undefined)	TDP-43 yeast inh 35µM
Cc1ccc(C(=O)NC(=S)NCc2ccccc2)cc1	TDP-43 yeast inh 15.8µM, Abeta yeast res inconclusive
CCCC(=O)N1CCC1(C)C(=O)Nc1ccc(C)c(C)c1 (centres undefined)	none
Cc1ccc(NC(=O)Cn2ncn3c(cc4ccccc43)c2=O)c(C)c1	FUS suppressor 32µM!
CCOc1ccc2nc(NC(=O)C3(C)CC3(Br)Br)sc2c1 (centres undefined)	TDP-43 yeast inh 18µM, Abeta yeast res inconclusive
CN(C)c1nc(F)c(F)c(S(=O)(=O)c2ccccc2)c1F	TDP-43 yeast inh 14µM
Cc1nn(-c2ccccc2)c(C)c1C(=O)Oc1ccccc1	TDP-43 yeast inh inconclusive
Cc1cccc(N2C(=O)N(Cc3cc(=O)n4ccccc4n3)c3ccccc3S2(=O)=O)c1	FUS suppressor inconclusive (no result: aSyn yeast inh)
O=C(/C=C/c1ccc(O)c(O)c1)OC(Cc1ccc(O)c(O)c1)C(=O)O (centres undefined)	none
CCC(C)[C@H](NC(=O)OC(C)(C)C)C(=O)N/N=C/C1=Cc2ccccc2OC1 (some centres undefined)	FUS suppressor 28µM
COc1ccc(-c2cc(C(=O)OCC(=O)NC3CC3)c3ccccc3n2)cc1	FUS suppressor inconclusive
Cn1cccc1/C=C(/C#N)C(N)=S	none
COc1ccccc1CN=c1c([N+](=O)[O-])nn(-c2ccc3c(c2)OCCO3)n1O	TDP-43 yeast inh 18µM
Cc1cccc(Cn2c(Cc3ccccc3)nc3ccccc32)c1	TDP-43 yeast inh inconclusive
Cc1cccc(C)c1-n1nnnc1-c1nc2cc3ccccc3cc2[nH]c1=O	none
COc1ccc(-c2csc(C(C)(O)c3ccncc3)n2)cc1OC (centres undefined)	none
CCOC(=O)c1c(CSc2ccccc2)oc2ccc(O)cc12	TDP-43 yeast inh 20µM
Clc1cccc(Nc2ncnc3c2nc2n3CCCCC2)c1	TDP-43 yeast inh 16µM (no result: aSyn yeast inh)
CC(C(=O)Nc1ccccc1Br)c1ccc([N+](=O)[O-])cc1 (centres undefined)	none
Cc1cccc(Nc2nnc(SCC(=O)c3ccc(Br)s3)s2)c1C	TDP-43 yeast inh 25µM, Abeta yeast res inconclusive
Cc1noc(C)c1-c1ccc(C(=O)NCc2cccs2)c2occc12	TDP-43 yeast inh 16µM
COc1coc(C(O)CN)cc1=O (centres undefined)	none
NC(=O)CSc1nc2ccccc2n1Cc1ccccc1F	aSyn yeast inh inconclusive
Fc1ccccc1-c1n[nH]c(=S)n1N=Cc1ccc(OCc2ccccc2)cc1	none (no result: aSyn yeast inh, TDP-43 yeast inh, Abeta yeast res)
CC(=O)N1CCc2nc3sc(C(=O)c4ccc(F)cc4)c(N)c3c(C(F)(F)F)c2C1	TDP-43 yeast inh 28µM (no result: aSyn yeast inh)
O=C(Nc1ccccc1N1CCOCC1)c1cc2c(s1)CCCCC2	TDP-43 yeast inh 7.94µM
CCOc1ccccc1NC(=O)NNC(=O)c1ccc2ccccc2c1	none
O=C(NCc1ccccn1)c1cc(-c2ccccc2Cl)nc2ccccc12	TDP-43 yeast inh 20µM (no result: FUS suppressor)
CCCCCn1nnnc1C1(C)CN(S(C)(=O)=O)CC(=O)N1Cc1ccco1 (centres undefined)	none (no result: aSyn yeast inh, TDP-43 yeast inh, Abeta yeast res)
O=c1[nH]c(=S)[nH]c2c1C(c1ccc(F)cc1)OC(CCC(F)(F)F)C2 (centres undefined)	none
O=C(NCc1ccccc1)c1cc(C2CCCCN2C(=O)CCc2ccccc2)on1 (centres undefined)	TDP-43 yeast inh 35µM
O=[N+]([O-])c1cccc(C(=S)N2CCN(c3ccccc3)CC2)c1	TDP-43 yeast inh 13µM (no result: FUS suppressor)
CN(C)C(=O)c1ccc(NC(=O)COc2cccc3c2OC(C)(C)C3)cc1	none
COc1cccc(NC(=O)Cn2c(=O)n(CCCCC(=O)NCc3ccccc3Cl)c(=O)c3ccccc32)c1	none (no result: aSyn yeast inh)
Cc1cccc(Cn2c(-c3cccs3)nc3ccccc32)c1	none
COc1ccc(Br)cc1/C=C/C(=O)Nc1ccc(C)cc1	TDP-43 yeast inh 16µM
CC(=O)N1CCN(c2ccc(NC(=O)C(C)Oc3ccc(Cl)cc3Cl)cc2)CC1 (centres undefined)	TDP-43 yeast inh 11µM, FUS suppressor inconclusive
C#CCSc1nnc(CSc2nc3ccccc3s2)n1-c1ccccc1	TDP-43 yeast inh 22.4µM
